# From PubChem BioAssay AID652120 (NMMLSC, 2013)
# Calls of active or inactive are those of the source.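 The calls were made as follows: active = viability below 50% at the top dose and a half-maximal effect concentration under 10 µM; inactive = the rest.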
# Assay: viability of NIH 3T3 fibroblasts – cell-based, CellTiter-Glo, Powder Set01 subset01, cytotoxicity control for AML myeloid differentiation project, dose response (AID 652120)
# Conditions: NIH 3T3 viability, ATP luminescence (CellTiter-Glo); series mostly up to 10 µM; viability: at the top concentration
row,SMILES,viability
1,Cc1ccc(Nc2nc(=O)c3cccnc3s2)c(Br)c1,67.7% (inactive)
2,O=C(O)c1cccnc1Nc1ccc(Cl)cc1,68.4% (inactive)
3,O=C(CCNC(=O)c1ccc(Cl)cc1)NC1CCCc2ccccc21 (stereo not drawn),68.5% (inactive)
